Results filed as inconclusive are left out. Entries that show only a call come without a potency. Calls of active or inactive are those of the source. Calls come from the whole dose curve; as a rule, active = well fitted activation curve with a large enough effect; inconclusive = small, poorly fitted or top-dose-only effect; inactive = flat fitted curve, though single readings scatter.

The nature of the test: Validation screen for small molecules that induce DNA re-replication in MCF 10A normal breast cells (AID 463097). Note: nearly all actives have a fitted effect of over 60% in size. The conditions noted are these: MCF 10A cells, DNA re-replication phenotype imaging; series mostly up to 46.1 µM. Put shortly:
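DNA re-replication was detected as a rise in nuclei with elevated Hoechst fluorescence after a 48 hr compound exposure of MCF 10A cells at 37 C.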
On to `COc1cccc(C(=O)NCCN2CCN(c3ccc(Cl)cc3)CC2)c1`, for which the Potency entry is “inactive”. For `O=C(O)[C@@H]1C[C@@H](C(=O)O)N1`, the Potency result was “inactive”.

Regarding `COc1cccc(OC)c1OCCNCC1COc2ccccc2O1` (stereo not given), the Potency result was “inactive”. The result for `CCCn1c(=O)c2[nH]c(-c3ccc(OCC(=O)NCCN)cc3)nc2n(CCC)c1=O` reads “inactive”. Consider `O=c1[nH]c2cc([N+](=O)[O-])c([N+](=O)[O-])cc2[nH]c1=O`, for which the Potency entry was “inactive”.

For the compound `O=C1NC(O)=NC1(c1ccccc1)c1ccccc1`, the Potency entry is “inactive”. With `c1ccc(-c2ccccn2)nc1` the entry was “inactive”; with `CC(=O)SCC[N+](C)(C)C`, “inactive”; with `CC(C)NCC(O)COc1cccc2ccccc12` (stereo not given), “inactive”. On to `O=C(O)/C=C/C(O)c1ccc(Cl)cc1` (stereo not given), for which the Potency entry was “inactive”.

For `O=C(O)[C@@H]1C[C@H](C(=O)O)N1`, the Potency result is “inactive”. With `Cc1ccc(C(=O)O[C@H](C(=O)O)[C@@H](OC(=O)c2ccc(C)cc2)C(=O)O)cc1` (tested in a mixture with another compound) the entry was “inactive”. The result for `CN1C2CCC1CC(OC(=O)C(O)c1ccccc1)C2` (stereo not given) reads “inactive”; that for `C[N+](C)(CCCCCC[N+](C)(C)CCCN1C(=O)c2cccc3cccc(c23)C1=O)CCCN1C(=O)c2cccc3cccc(c23)C1=O`, “inactive”; that for `N[C@@H](CC(=O)O)C(=O)O`, “inactive”. With `CC(C)NC[C@H](O)COc1cccc2[nH]ccc12` the entry was “inactive”; with `O=C(O)c1cc(=O)c2c(Cl)cc(Cl)cc2[nH]1`, “inactive”; with `COc1ccccc1CNCCCCCCNCCCCCCCCNCCCCCCNCc1ccccc1OC`, “inactive”. Consider `O=C(O)CC1CCCc2ccccc2C1O` (stereo not given), for which the Potency entry is “inactive”. As to `NC(N)=NC(=O)c1nc(Cl)c(N2CCCCCC2)nc1N`, the Potency result is “inactive”.

Values taken from PubChem BioAssay (NCATS).
